This is part of a sample that, as a whole, favours compounds with a hit. Of some 83,000 tested, about 20% had one in any assay.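 Growth was measured after 48 h exposure to one concentration of compound in 96-well plates. Values under 10 count as active.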 Active and inactive are the calls of the source.
The compounds below were run on HL-60(TB) leukemia (assay: NCI-60 one-dose screen, 48 h (100 = growth as untreated, 0 = no growth, -100 = all killed)). Conditions: 10 µM unless noted.
For `Clc1cccc(N/N=C/c2c[nH]c3ccccc23)n1`, the growth was 13.8% (inactive). For `Cn1cc(-c2nnc(N)nc2-c2c[nH]c3ccc(F)cc23)c2cc(Br)cnc21`, the growth was 47.1% (inactive). In the case of `CC(C)(C)Nc1nc2cc(Cl)c(Cl)cc2nc1S(C)(=O)=O`, the growth is reported as 36.8% (inactive). For `O=C(Nc1nc2ccc([N+](=O)[O-])cc2s1)Nc1ccccc1F`, the growth was -8.08% (active). `CCOc1ccc2[nH]c(=O)c(C(c3nnnn3CC3CCCO3)N3CCN(Cc4ccccc4)CC3)cc2c1` (stereo not given) was tested, and the growth was 149% (inactive). In the case of `Cc1ccc(S(=O)(=O)Nc2ccc(-c3ccc4c(c3)NC(=O)/C4=C\c3ccc[nH]3)cc2)cc1`, the growth is reported as 39.3% (inactive). For `COc1cc(CNC(=O)[C@]23CCC(C)(C)CC2C2=CCC4[C@@]5(C)CCC(OC(C)=O)C(C)(C)C5CC[C@@]4(C)[C@]2(C)CC3)ccc1OCc1cn(-c2ccc(Cl)cc2Cl)nn1` (stereo not given in full), the growth was 105% (inactive). With `CCCSc1nc(NC2CC2)c(C#N)c(-c2ccc(OC)cc2)n1` the growth was 81% (inactive). `COc1ccc2c(c1)C(Sc1ccc(F)cc1)c1c(nc(N)c(C#N)c1N)O2` (stereo not given) was tested, and the growth was 84.9% (inactive). With `Cc1cc(=O)oc2cc(OCCCCOc3ccc(/C=C/C(=O)Nc4ccc(F)c(Cl)c4)cc3)ccc12` the growth was 97.6% (inactive). In the case of `COc1cc(OC)c2c3nc4cc(C)c(C)cc4nc3n(CCN(C)C)c2c1`, the growth is reported as 52.9% (inactive). With `CN(C(=O)CN1C(=O)/C(=C/c2ccco2)SC1=S)C1CCS(=O)(=O)C1` (stereo not given) the growth was 81.6% (inactive). In the case of `S=C(Nc1ccccc1)Nc1ccc(OCc2nc3ccc(Cl)cc3[nH]2)cc1`, the growth is reported as 85.2% (inactive). `C#CCOc1cc(N(CC)CC)ccc1C(C(=O)NC(C)(C)C)N(C(=O)C1CCc2cc(F)ccc2O1)c1ccc(F)cc1F` (stereo not given) was tested, and the growth was 6.7% (active). `COc1ccc2[nH]cc(-c3nc(N)nnc3-c3cn(C)c4ncccc34)c2c1` was tested, and the growth was 15.1% (inactive). For `COc1ccc(C(=O)NC(=S)N2CCN(c3ncnc4c3cnn4-c3ccccc3)CC2)cc1`, the growth was 80.5% (inactive). With `N#Cc1c(-c2ccc(Cl)cc2)nc2n[nH]c(-c3ccc(Cl)cc3)c2c1-c1ccc(C(F)(F)F)cc1` the growth was 1.12% (active). With `C=C1CCC2C3(C)COC(c4cccs4)OC3CCC2(C)C1CC(Sc1ccccc1)C1=CCOC1=O` (stereo not given) the growth was 19.4% (inactive). `CN(C)c1nc(NCCNS(=O)(=O)c2ccc(C3=Nc4c(N)nc(N)nc4NC(c4ccc(C(F)(F)F)cc4)C3)cc2)nc(Nc2ccc(F)cc2)n1` (stereo not given) was tested, and the growth was -13.7% (active). `CC(=O)Oc1ccccc1C(=O)[Se]CC(=O)Nc1cccc(C(F)(F)F)c1` was tested, and the growth was -14.9% (active). For `Cc1ccc(-c2nc(C#N)c(S(=O)(=O)N3CCN(S(=O)(=O)c4ccc(Cl)cc4)CC3)o2)cc1`, the growth was 79.9% (inactive). `O=C(c1ccccc1)C(c1c[nH]c2ccccc12)c1c[nH]c2ccccc12` was tested, and the growth was 53.8% (inactive). With `CN(C)CCOc1ccc(C(=O)C2[C@H](c3ccc(Cl)cc3)[C@@H](c3ccccc3)NC23C(=O)Nc2ccccc23)cc1` (stereo not given in full) the growth was 35.1% (inactive). For `COc1cc(NC(=O)CSc2nnc(-c3ccc4nc(-c5ccc(Cl)cc5)[nH]c4c3)o2)cc(OC)c1OC`, the growth was 56.6% (inactive). `O=c1[nH]c2ccccc2cc1CSc1ccc(Nc2nccc(-c3ccc4ccccc4c3)n2)cc1` was tested, and the growth was 92.5% (inactive). In the case of `CC(=O)c1c2c(c3ccc4c5ccccc5ccc4n13)C(=O)c1ccccc1C2=O`, the growth is reported as 94.2% (inactive). `COc1cc(/C=C/C(=O)c2ccc(C)cc2)ccc1Oc1nc(Nc2ccc(F)cc2)nc(N(C)C)n1` was tested, and the growth was 41.7% (inactive). `CSc1ccc(C(=O)Nc2ccc3nnn(/C(C#N)=C/c4ccccn4)c3c2)cc1` was tested, and the growth was 6.83% (active). `C#CCOc1ccc(/C=N/Nc2nc(-c3cc4cc(Br)ccc4oc3=O)cs2)cc1OC` was tested, and the growth was 71.1% (inactive). With `CCC(=O)c1c2c(c3ccc4c5ccccc5ccc4n13)C(=O)c1ccccc1C2=O` the growth was 90.1% (inactive). In the case of `O=C(CSc1nc2ccccc2c(=O)[nH]1)NNC(=O)c1ccccc1Cl`, the growth is reported as 105% (inactive). In the case of `O=C(CSc1nc2c(c(=O)[nH]1)CCCC2)Nc1ccccc1C(=O)O`, the growth is reported as 95.1% (inactive). For `COc1ccc2[nH]c(O)c(N=Nc3nc(-c4ccc(Cl)cc4)cs3)c2c1`, the growth was 58% (inactive). In the case of `Cc1cccc(Nc2nc3ccccc3nc2/C=C/c2ccc(F)cc2)c1`, the growth is reported as 97.3% (inactive). In the case of `C#CCOc1ccc(/C=N/Nc2nc(-c3ccc(Cl)cc3)cs2)cc1OC`, the growth is reported as 20.1% (inactive). For `COc1ccc(-c2nc3cc(C)ccc3n2CC(=O)N=Nc2c(O)[nH]c3ccc(Cl)cc23)cc1`, the growth was 41.1% (inactive). In the case of `N#Cc1ccc(/C=N/NC(=O)c2[nH]c3ccc(Br)cc3c2-c2ccccc2)o1`, the growth is reported as -25.1% (active). For `CN1C(=O)/C(=C/c2ccc(C(=O)Nc3ncc(Cc4ccc(Cl)cc4Cl)s3)cc2)SC1=S`, the growth was 19.2% (inactive). In the case of `N#Cc1cnn(C(=O)c2ccccc2Br)c1NC(=O)c1ccc(Br)cc1Cl`, the growth is reported as 107% (inactive). For `Nc1ccc(-c2ccc3ncnc(N4CCc5cc(F)c(Cl)cc54)c3c2)cn1`, the growth was 22.8% (inactive).

— PubChem BioAssay (NCI)
